{
  "source": "PubChem BioAssay AID485317",
  "about": "(Broad Institute, 2010)",
  "note": "The whole screen tested about 290,000 compounds, of which about 11,000 (3.8%) were called active. The entries come from a sample that favours actives as a whole. A number with no mark means an inactive call.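 Rule for the calls: active = mean replicate inhibition above about 79%, with every replicate also reaching it (limit read from the data); inconclusive = only one of the two criteria met; inactive = mean below limit and not every replicate reaching it.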",
  "data": [
    {"target": "FAD-linked sulfhydryl oxidase ALR (Homo sapiens) (UniProt P55789)", "sequence (P55789 whole entry, looked up)": "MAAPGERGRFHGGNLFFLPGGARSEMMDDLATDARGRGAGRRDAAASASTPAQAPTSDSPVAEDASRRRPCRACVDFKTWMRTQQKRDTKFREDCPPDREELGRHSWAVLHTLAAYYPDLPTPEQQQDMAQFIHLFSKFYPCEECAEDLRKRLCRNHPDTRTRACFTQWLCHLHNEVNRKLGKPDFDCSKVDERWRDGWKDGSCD", "test": "inhibitors of human ALR sulfhydryl oxidase, primary screen, biochemical, H2O2 detection, HRP-luminol luminescence, single point (AID 485317)", "details": "purified ALR, DTT oxidation, active compounds read high, concentration not given here", "values": [
      {"smiles": "CCN(CC)CCn1c2c(c(SCC(=O)Nc3ccc(C(C)C)cc3)nc1=O)CCC2", "inhibition": "-219%"},
      {"smiles": "O=C(c1ccc(F)c(S(=O)(=O)N2CCOCC2)c1)N(CCc1ccccc1)Cc1ccccc1", "inhibition": "-7.64%"},
      {"smiles": "COC(=O)c1ccc2c(=O)n(CCN3CCOCC3)c(SCC(=O)Nc3cccc(OC)c3)nc2c1", "inhibition": "99.1% (active)"},
      {"smiles": "CO[C@@H]1[C@@H](OC(N)=O)[C@@H](O)C(Oc2ccc3c(O)c(NC(=O)c4ccc(O)c(CC=C(C)C)c4)c(=O)oc3c2C)OC1(C)C", "note": "(stereo not given in full)", "inhibition": "1.83%"},
      {"smiles": "COc1cc(/C=C2\\CCCc3c2nc2ccccc2c3C(=O)O)cc(Cl)c1O", "inhibition": "98.2% (active)"},
      {"smiles": "CCc1ccc(CN(C)C(=O)CCc2nnc(-c3ccc(-c4ccccc4)cc3)o2)nc1", "inhibition": "-6.23%"},
      {"smiles": "Cc1ccsc1C(=O)NNC(=O)COc1ccc(Br)cc1", "inhibition": "-3.21%"},
      {"smiles": "CCN(CC(=O)Nc1c(F)cccc1F)C(=O)c1ccc(S(=O)(=O)N2CCCCC2)cc1", "inhibition": "-1.01%"},
      {"smiles": "NNC(=O)COc1ccc(C2SCCS2)cc1", "inhibition": "89.6% (active)"},
      {"smiles": "CS(=O)(=O)N1CCN=C1SCc1ccc(F)cc1", "inhibition": "98.4% (active)"},
      {"smiles": "Cc1ccc(S(=O)(=O)N(C)c2ccc(OCC(=O)OCc3ccc(C#N)cc3)cc2)cc1", "inhibition": "2.46%"},
      {"smiles": "CCOC(=O)C1(O)CC(C)=NN1C(=O)c1cccc(Br)c1", "note": "(stereo not given)", "inhibition": "-4.22%"},
      {"smiles": "CCn1c(CNc2ccc(OC)cc2)nnc1SCC(=O)c1ccc(OC)cc1", "inhibition": "98.6% (active)"},
      {"smiles": "CN(C)C(=O)COC(=O)c1cccc(S(=O)(=O)N2CC3(C)CC2CC(C)(C)C3)c1", "note": "(stereo not given)", "inhibition": "-0.802%"},
      {"smiles": "O=C(Nc1ccc(C(=O)N2CCOCC2)cc1)Nc1cccc(C(F)(F)F)c1", "inhibition": "-2.29%"},
      {"smiles": "Cc1ccc(S(=O)(=O)NC[C@H]2O[C@@H](n3cnc4c(N)ncnc43)[C@H](O)[C@@H]2O)s1", "inhibition": "1.77%"},
      {"smiles": "Cn1cccc1C(=O)NNC(=O)COc1ccc(Br)cc1", "inhibition": "-4.16%"},
      {"smiles": "C=C1CCC(N(O)c2cc(C)on2)C(=C)CCC2C1CC2(C)C", "note": "(stereo not given)", "inhibition": "4.12%"},
      {"smiles": "COc1ccc(OCCCC(=O)Nc2cccc(S(=O)(=O)N3CCCCCC3)c2)cc1", "inhibition": "-4.87%"},
      {"smiles": "CCCc1cc(=O)[nH]c(SCC(=O)Nc2ccc(S(=O)(=O)N3CCCC3)cc2)n1", "inhibition": "-1.58%"},
      {"smiles": "O=[N+]([O-])c1ccc(S(=O)(=O)Nc2cccc(-c3ccc(N4CCCC4)nn3)c2)cc1", "inhibition": "0.216%"},
      {"smiles": "Oc1[nH]c2ccc(Br)cc2c1N=Nc1nn[nH]n1", "inhibition": "89.8% (active)"},
      {"smiles": "CN(/N=C/c1ccccc1)C(=S)c1ccccc1", "inhibition": "12.2%"},
      {"smiles": "COCCNc1nnc(SCC(=O)NNC(=O)c2ccco2)s1", "inhibition": "-2.35%"},
      {"smiles": "Cn1nnnc1SCC(=O)Nc1cccc(S(=O)(=O)N2CCCCC2)c1", "inhibition": "-1.39%"}
    ]}
  ]
}
